# Active and inactive are the calls of the source.
# Tests used:
# [1] = binders of probe aFSTL3 on microarray, primary screen, stem cell growth factor project, biochemical, small-molecule microarray, fluorescence 635/667 (AID 1064); conditions: higher = more signal;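 also: measures binding of the biotinylated anti-FSTL3 antibody to printed compounds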
# [2] = binders from COS7 lysate, DM2A8 probe, primary screen, torsin A project, cell lysate, small-molecule microarray, fluorescence 635/667 (AID 1065); conditions: higher = more signal, COS7 lysate expressing mutant human TOR1A
# [3] = binders of probe aFGF2 on microarray, primary screen, stem cell growth factor project, biochemical, small-molecule microarray, fluorescence 635/667 (AID 1067); conditions: higher = more signal;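 also: measures binding of biotinylated aFGF2 protein to printed compounds on slides; z-score merges feature fluorescence and signal-to-noise across triplicate slides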
# [4] = binders of probe aFGF10 on microarray, primary screen, stem cell growth factor project, biochemical, small-molecule microarray, fluorescence 635/667 (AID 1071); conditions: higher = more signal;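 also: score merges 667 nm spot intensity and signal to noise from triplicate slides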
# [5] = target: Neurogenic locus notch homolog protein 2 (Homo sapiens) (UniProt Q04721); assay: Notch2 binders on small-molecule microarrays, primary screen, biochemical, small-molecule microarray, 635 nm fluorescence, stem cell growth factors (AID 1073); conditions: Notch2 binding, higher = more signal
# [6] = target: Pro-neuregulin-1, membrane-bound isoform (Homo sapiens) (UniProt Q02297); assay: NRG1 binders on small-molecule microarrays, primary screen, psychiatric disease protein project, biochemical, small-molecule microarray, fluorescence 635/667 (AID 1075); conditions: NRG1 binding, 635 nm fluorescence, higher = more signal;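 also: score combines 667 nm spot fluorescence with signal to noise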
# [7] = tested on: Neuregulin-1 EGF-like domain; assay: binders of neuregulin-1 EGF-like domain, primary screen, biochemical, small-molecule microarray, 635 nm fluorescence (AID 1081); conditions: small-molecule microarray binding, higher = more signal;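 also: binding of the protein to compounds printed on small-molecule microarray slides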
# [8] = FRG1 promoter luciferase signal modulators, primary screen, FRG1 inhibition for FSHD, cell-based, C2C12 myotubes, firefly/Renilla luciferase, luminescence (AID 1084); conditions: higher = more signal, called active from +8 up or from −8 down
# [9] = binders of probe aFST on microarray, primary screen, stem cell growth factor project, biochemical, small-molecule microarray, fluorescence 635/667 (AID 1086); conditions: higher = more signal;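 also: score merges 667 nm fluorescence with signal-to-noise of each printed compound spot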
# [10] = binders of probe aHhip on microarray, primary screen, stem cell growth factor project, biochemical, small-molecule microarray, fluorescence 635/667 (AID 1087); conditions: higher = more signal;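 also: score merges spot fluorescence at 667nm with spot signal to noise ratio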
# [11] = tested on: PRMT1 (protein arginine N-methyltransferase 1); assay: PRMT1 binders on small-molecule microarrays, primary screen, biochemical, small-molecule microarray, 635 nm fluorescence (AID 1088); conditions: small-molecule microarray binding, higher = more signal;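 also: binding of Prmt1 protein to compounds spotted on small-molecule microarray slides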
# [12] = yeast growth modulation, basal conditions, primary screen, YJM789 clinical isolate, OD600, 24 h (AID 1089);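 also: growth of clinical yeast isolate S. cerevisiae YJM 789 seeded 1000 cells per well; test concentration not given here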; conditions: S. cerevisiae YJM789 growth, higher = more signal, called active from +8 up or from −8 down
# [13] = fission yeast growth modulation, primary screen, strain 972, OD600, 24 h, no modulator (AID 1090);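 also: basal condition with compound alone and no growth modifier present; test concentration not given here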; conditions: S. pombe 972 growth, higher = more signal, called active from +8 up or from −8 down
# [14] = S. cerevisiae growth modulation with rapamycin, primary screen, strain BY4716, OD600, 96 h (AID 1091); conditions: higher = more signal, called active from +8 up or from −8 down; also: test concentration not given here
# [15] = target: Torsin-1A-interacting protein 2 (Homo sapiens) (UniProt Q8NFQ8); assay: LULL1 binders on small-molecule microarray, primary screen, cell lysate, human LULL1 lysate, 635/667 nm fluorescence (AID 1092); conditions: hLULL1 lysate binding, 635 nm fluorescence, higher = more signal;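 also: probe is lysate of COS7 cells overexpressing human LULL1; score merges per-feature 667 nm fluorescence with signal-to-noise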
# [16] = E. coli growth modulation, two-sided OD650, primary screen, E. coli filamentation project, strain DRC41, 24 h (AID 1093); conditions: OD650, 24 h, higher = more signal, called active from +8 up or from −8 down;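 also: MC1000 strain lacking acrAB efflux and sulA so SOS filamentation is blocked; test concentration not given here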
# [17] = small-molecule microarray binders of probe aLefty2, primary screen, biochemical, biotinylated probe, 635/667 nm fluorescence (AID 1094); conditions: higher = more signal;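 also: score merges spot fluorescence near 667 nm with spot signal-to-noise ratio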
# [18] = tested on: Noggin (protein binding on small-molecule microarray); assay: Noggin binders on small-molecule microarray, primary screen, biochemical, 635/667 nm fluorescence (AID 1095); conditions: 635 nm fluorescence, higher = more signal;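 also: score merges 667 nm feature fluorescence with signal to noise over triplicate slides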
# [19] = target: Neurogenic locus notch homolog protein 3 (Homo sapiens) (UniProt Q9UM47); assay: NOTCH3 binders on small-molecule microarray, primary screen, biochemical, 635/667 nm fluorescence (AID 1096); conditions: NOTCH3 binding, 635 nm fluorescence, higher = more signal
# [20] = small-molecule microarray binders of probe aEGFR, primary screen, biochemical, biotinylated probe, 635/667 nm fluorescence (AID 1097); conditions: higher = more signal;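 also: probe is a biotinylated anti-EGFR antibody binding compounds printed on slides; score combines fluorescence near 667 nm and signal to noise of each spot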
# Chain of Pro-neuregulin-1, membrane-bound isoform (Homo sapiens) (Q02297 whole entry, looked up, the tested form may be a part, canonical isoform): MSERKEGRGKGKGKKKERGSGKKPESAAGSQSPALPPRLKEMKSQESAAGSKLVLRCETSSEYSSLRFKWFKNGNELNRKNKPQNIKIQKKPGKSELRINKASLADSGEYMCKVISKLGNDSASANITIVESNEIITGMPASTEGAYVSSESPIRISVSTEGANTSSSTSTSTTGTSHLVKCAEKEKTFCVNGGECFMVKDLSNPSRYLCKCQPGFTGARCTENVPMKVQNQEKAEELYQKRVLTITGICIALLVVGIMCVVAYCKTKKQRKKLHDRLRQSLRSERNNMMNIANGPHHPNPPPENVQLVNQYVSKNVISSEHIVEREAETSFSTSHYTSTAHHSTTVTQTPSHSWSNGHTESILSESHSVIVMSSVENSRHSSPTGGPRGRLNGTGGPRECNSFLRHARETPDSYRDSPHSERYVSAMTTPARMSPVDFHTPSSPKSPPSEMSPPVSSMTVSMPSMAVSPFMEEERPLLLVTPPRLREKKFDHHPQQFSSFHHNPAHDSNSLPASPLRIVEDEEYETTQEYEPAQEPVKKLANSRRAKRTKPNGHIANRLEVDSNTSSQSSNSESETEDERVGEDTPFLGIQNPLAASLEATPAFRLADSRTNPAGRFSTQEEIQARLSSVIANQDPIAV
# Chain of Neurogenic locus notch homolog protein 3 (Homo sapiens) (Q9UM47 whole entry, looked up): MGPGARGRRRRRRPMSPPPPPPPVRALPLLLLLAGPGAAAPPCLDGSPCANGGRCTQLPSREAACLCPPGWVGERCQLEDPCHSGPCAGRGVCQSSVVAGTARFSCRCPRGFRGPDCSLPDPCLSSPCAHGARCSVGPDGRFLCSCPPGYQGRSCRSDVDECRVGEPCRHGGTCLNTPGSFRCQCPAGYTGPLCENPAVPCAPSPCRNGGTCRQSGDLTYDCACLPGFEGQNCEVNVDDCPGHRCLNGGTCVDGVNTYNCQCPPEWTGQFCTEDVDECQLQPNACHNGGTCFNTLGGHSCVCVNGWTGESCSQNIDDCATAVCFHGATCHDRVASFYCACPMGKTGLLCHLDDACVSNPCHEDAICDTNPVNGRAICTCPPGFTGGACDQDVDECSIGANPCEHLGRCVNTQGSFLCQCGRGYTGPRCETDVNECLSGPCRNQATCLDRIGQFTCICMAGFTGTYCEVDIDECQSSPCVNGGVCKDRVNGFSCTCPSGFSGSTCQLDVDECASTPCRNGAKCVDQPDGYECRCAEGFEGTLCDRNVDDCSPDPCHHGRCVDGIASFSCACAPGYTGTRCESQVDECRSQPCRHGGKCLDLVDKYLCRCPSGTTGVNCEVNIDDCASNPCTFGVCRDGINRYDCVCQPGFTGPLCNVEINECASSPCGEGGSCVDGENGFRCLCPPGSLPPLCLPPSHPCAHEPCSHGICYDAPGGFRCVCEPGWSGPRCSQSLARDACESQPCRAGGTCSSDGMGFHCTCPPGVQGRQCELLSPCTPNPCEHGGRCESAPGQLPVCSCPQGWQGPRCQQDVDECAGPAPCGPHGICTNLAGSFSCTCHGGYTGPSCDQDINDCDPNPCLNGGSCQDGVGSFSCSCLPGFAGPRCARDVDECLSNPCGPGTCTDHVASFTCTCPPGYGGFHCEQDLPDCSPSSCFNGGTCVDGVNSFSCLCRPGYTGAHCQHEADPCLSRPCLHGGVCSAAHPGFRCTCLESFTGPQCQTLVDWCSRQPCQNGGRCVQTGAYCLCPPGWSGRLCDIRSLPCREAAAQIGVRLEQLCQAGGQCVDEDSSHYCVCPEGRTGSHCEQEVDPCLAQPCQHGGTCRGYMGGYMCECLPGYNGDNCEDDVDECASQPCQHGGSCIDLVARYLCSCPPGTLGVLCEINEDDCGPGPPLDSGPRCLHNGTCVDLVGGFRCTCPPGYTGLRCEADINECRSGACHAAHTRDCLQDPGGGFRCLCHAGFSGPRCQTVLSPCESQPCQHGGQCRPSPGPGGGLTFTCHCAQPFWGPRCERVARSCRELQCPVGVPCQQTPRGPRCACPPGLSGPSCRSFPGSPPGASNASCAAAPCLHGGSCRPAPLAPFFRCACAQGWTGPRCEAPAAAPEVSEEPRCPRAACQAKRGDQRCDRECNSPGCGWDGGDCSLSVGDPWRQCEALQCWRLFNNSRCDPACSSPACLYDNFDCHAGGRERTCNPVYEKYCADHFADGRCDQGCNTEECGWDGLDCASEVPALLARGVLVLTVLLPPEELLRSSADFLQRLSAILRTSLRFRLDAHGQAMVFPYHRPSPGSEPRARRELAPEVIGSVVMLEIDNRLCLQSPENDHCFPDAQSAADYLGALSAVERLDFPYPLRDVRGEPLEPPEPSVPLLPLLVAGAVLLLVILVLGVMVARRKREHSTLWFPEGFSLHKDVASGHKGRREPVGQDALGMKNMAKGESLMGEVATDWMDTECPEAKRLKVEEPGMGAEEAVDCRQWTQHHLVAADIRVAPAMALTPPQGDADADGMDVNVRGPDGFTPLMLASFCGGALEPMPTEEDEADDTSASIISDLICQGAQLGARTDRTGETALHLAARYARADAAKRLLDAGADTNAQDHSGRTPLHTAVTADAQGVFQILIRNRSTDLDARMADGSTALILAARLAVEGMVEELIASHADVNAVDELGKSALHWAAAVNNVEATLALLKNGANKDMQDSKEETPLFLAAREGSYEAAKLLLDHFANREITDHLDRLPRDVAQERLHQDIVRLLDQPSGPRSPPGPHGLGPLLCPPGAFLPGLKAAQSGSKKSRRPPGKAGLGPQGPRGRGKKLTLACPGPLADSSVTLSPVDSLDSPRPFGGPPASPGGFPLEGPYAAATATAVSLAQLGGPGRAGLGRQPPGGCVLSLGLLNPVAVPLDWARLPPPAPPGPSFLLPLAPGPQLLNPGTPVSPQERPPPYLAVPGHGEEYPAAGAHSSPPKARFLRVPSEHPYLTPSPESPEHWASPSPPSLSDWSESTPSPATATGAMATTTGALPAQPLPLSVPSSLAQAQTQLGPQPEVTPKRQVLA
# Chain of Torsin-1A-interacting protein 2 (Homo sapiens) (Q8NFQ8 whole entry, looked up): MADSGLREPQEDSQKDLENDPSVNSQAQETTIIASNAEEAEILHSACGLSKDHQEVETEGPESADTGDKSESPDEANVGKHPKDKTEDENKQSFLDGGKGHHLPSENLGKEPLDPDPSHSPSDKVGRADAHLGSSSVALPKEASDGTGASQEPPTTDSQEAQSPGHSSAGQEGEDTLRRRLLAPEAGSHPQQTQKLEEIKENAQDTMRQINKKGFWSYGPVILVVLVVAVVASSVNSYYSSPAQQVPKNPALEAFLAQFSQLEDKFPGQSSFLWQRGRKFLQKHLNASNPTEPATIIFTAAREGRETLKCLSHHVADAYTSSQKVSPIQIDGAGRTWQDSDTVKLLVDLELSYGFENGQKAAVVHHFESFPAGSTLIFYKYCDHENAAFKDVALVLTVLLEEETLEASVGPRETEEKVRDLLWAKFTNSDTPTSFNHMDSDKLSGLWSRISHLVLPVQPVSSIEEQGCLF
SMILES,composite z-score [1],composite z-score [2],composite z-score [3],composite z-score [4],composite z-score [5],composite z-score [6],composite z-score [7],z-score [8],composite z-score [9],composite z-score [10],composite z-score [11],z-score [12],z-score [13],z-score [14],composite z-score [15],z-score [16],composite z-score [17],composite z-score [18],composite z-score [19],composite z-score [20]
COC(=O)[C@@]1(Cc2ccc(F)cc2)[C@H]2c3cc(C(=O)N4CCCC4)n(CCc4ccccn4)c3C[C@H]2CN1C(=O)c1ccccc1,0.319,-0.439,0.165,0.124,1.43,1.8,1.4,1.23 (inactive),0.858,-0.201,-0.63,-0.0526 (inactive),0.804 (inactive),0.414 (inactive),2.89,-0.223 (inactive),0.181,-0.701,0.572,-0.164
CCOC(=O)C1=CC[C@@H](c2ccc(OC)cc2)N(S(=O)(=O)c2ccc(C)cc2)[C@H]1c1ccc(C)cc1,-0.208,-0.236,-0.062,0.584,1.52,0.46,1.05,0.0599 (inactive),1.11,-0.0618,0.966,0.106 (inactive),0.529 (inactive),0.53 (inactive),2.84,-0.747 (inactive),0.194,0.191,1.09,0.0656
O=C1C[C@@](C(=O)NCc2ccccc2)(c2ccc([N+](=O)[O-])cc2)[C@@H](c2ccc(CO)cc2)N1C1CCCCC1,-0.709,0.858,-0.101,0.104,0.324,1.4,1.31,-1.47 (inactive),0.117,-0.158,1.57,-1.69 (inactive),-0.221 (inactive),1.08 (inactive),3.09,0.78 (inactive),-0.206,0.65,0.846,-0.14
CCOC(=O)C[C@H]1[C@H](OC(=O)c2ccccc2-c2ccccc2)[C@@H](NC(=O)c2ccc3ccccc3c2)c2cc(OCCCO)ccc2N1C(=O)Cc1ccc(OC)cc1,0.225,0.0793,-0.118,0.162,-0.105,0.0671,-0.58,1.11 (inactive),0.206,-0.0645,-0.793,-0.97 (inactive),-0.446 (inactive),-0.248 (inactive),0.276,-0.904 (inactive),-0.281,-0.206,-0.626,0.0004
COCCCNC(=O)[C@@]1(CCC(=O)OC(C)(C)C)COC(c2ccc(OCCCO)cc2)=N1,-0.0885,0.355,-0.0659,0.611,0.844,1.63,1.21,-0.604 (inactive),0.579,-0.12,1.59,-0.649 (inactive),0.132 (inactive),-2.07 (inactive),3.51,0.488 (inactive),-0.0906,0.337,0.571,-0.13
COc1ccc(C(O)C2C=CC3C(=O)N(c4ccccc4)C(=O)C3N2Nc2ccc(C#N)cc2)cc1OCc1ccccc1 (stereo not given),1.98,1.55,0.19,0.472,1.34,2.02,0.823,0.686 (inactive),1.09,0.0053,1.3,-0.598 (inactive),1.66 (inactive),1.38 (inactive),2.6,-1.16 (inactive),0.455,-0.634,1.11,0.0808
COc1cc(OC)c(C(O)C2C=CC3C(=O)N(c4ccccc4)C(=O)C3N2Nc2ccc(C(C)C)cc2)cc1Br (stereo not given),0.108,-0.0919,0.0559,0.774,1.44,1.4,1.28,-2.19 (inactive),1.2,-0.0994,1.48,-0.0401 (inactive),1.09 (inactive),-0.323 (inactive),3.55,0.315 (inactive),0.136,-0.276,1.05,0.582
NC(=O)NCC#Cc1ccc2c(c1)[C@]1(C(=O)N2)[C@H](c2ccc(OCCO)cc2)N2[C@H](c3ccccc3)[C@H](c3ccccc3)OC(=O)[C@H]2[C@@H]1C(=O)O,-0.218,1.36,-0.187,0.23,-0.459,1.68,-0.269,0.542 (inactive),0.0897,-0.374,-0.541,0.467 (inactive),-0.662 (inactive),0.23 (inactive),-0.143,0.775 (inactive),-0.139,-0.292,-0.343,-0.209
CCCCC(O)C1C=CC2C(=O)N(c3ccccc3)C(=O)C2N1Nc1ccc([N+](=O)[O-])cc1 (stereo not given),0.108,0.0331,-0.0004,0.531,1.06,1.58,1.35,0.456 (inactive),1.27,-0.154,1.55,-0.676 (inactive),0.429 (inactive),0.154 (inactive),3.68,0.916 (inactive),-0.144,0.146,1.11,-0.0828
C=CC[C@@]1(C(=O)N(C)C)N=C(c2ccc(OCCCO)cc2)O[C@@H]1c1ccccc1CN=[N+]=[N-],0.151,0.448,-0.0004,1.01,1.61,1.68,1.17,-2.64 (inactive),1.18,0.0373,1.55,-0.127 (inactive),-0.0815 (inactive),-0.64 (inactive),3.33,1.42 (inactive),0.264,1.77,1.07,0.538

# From PubChem BioAssay
